Some test systems named below: SR leukemia; RPMI-8226 leukemia; OVCAR-8 ovarian; OVCAR-5 ovarian; OVCAR-4 ovarian; SK-OV-3 ovarian; IGROV1 ovarian; OVCAR-3 ovarian; HS 578T breast; NCI/ADR-RES ovarian.
Experiment in all cases: NCI-60 one-dose screen, 48 h (100 = growth as untreated, 0 = no growth, -100 = all killed)
Settings in all cases: 10 µM unless noted

Compounds without any hit were thinned out: in the full panel of roughly 83,000, 20% have a hit.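 Single-dose data. Exposure time 48 hours. Values below 10 considered active.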 Unmarked numbers belong to inactive results. Activity calls are given as the source filed them.

Take `CCOC(=O)c1c(O)cc(-c2ccccc2)cc1-c1sc(N(C)Cc2ccccc2)nc1Cl`: the growth was 93.4% in the assay on SR leukemia; 95.2% in the assay with RPMI-8226 leukemia; 97.8% in the assay on OVCAR-8 ovarian; 89.4% with OVCAR-5 ovarian; 102% in the assay on OVCAR-4 ovarian; 95.7% in the assay on SK-OV-3 ovarian. For the same molecule, the growth was 108% with IGROV1 ovarian, 106% in the assay with OVCAR-3 ovarian, 88.6% in the assay with HS 578T breast and 102% with NCI/ADR-RES ovarian.
Regarding `S=c1[nH]cccc1-c1nnc2n1Nc1nc3ccc(Cl)cc3cc1CS2`, the growth with SR leukemia is 85.6%; in the assay with RPMI-8226 leukemia, 98.1%; in the assay with OVCAR-8 ovarian it was 102%; with OVCAR-5 ovarian, 95.3%; in the assay with OVCAR-4 ovarian, 101%; with SK-OV-3 ovarian, 94.3%. The growth in the assay with IGROV1 ovarian is 90.1%; in the assay on OVCAR-3 ovarian, 105%; with HS 578T breast, 89.3%; in the assay with NCI/ADR-RES ovarian, 99.3%.
For the molecule `Fc1ccc(C2CC(c3cccc(Nc4ccncc4)c3)=NN2c2ccc(Cl)cc2)cc1` (stereo not given), the growth is 4.4% (active) in the assay on SR leukemia; 28% in the assay with RPMI-8226 leukemia; 22.6% in the assay with OVCAR-8 ovarian; 88.8% in the assay on OVCAR-5 ovarian; 60.7% in the assay with OVCAR-4 ovarian; 80.9% with SK-OV-3 ovarian. The growth in the assay with IGROV1 ovarian is 44.3%; in the assay with OVCAR-3 ovarian, 67.8%; in the assay with HS 578T breast it was 79.9%; in the assay on NCI/ADR-RES ovarian it was 66.8%.
Turning to `O=S(=O)(NCCCNc1nccc(-c2c(-c3ccc(F)c(O)c3)nc3sccn23)n1)c1ccc(F)cc1`, the growth is -7.44% (active) with SR leukemia; -47.7% (active) in the assay with RPMI-8226 leukemia; -11.9% (active) in the assay on OVCAR-8 ovarian; 24.4% in the assay on OVCAR-5 ovarian; 3.86% (active) in the assay with OVCAR-4 ovarian; 17.9% in the assay with SK-OV-3 ovarian. For the same molecule, the growth in the assay on IGROV1 ovarian was 0.863% (active); in the assay with OVCAR-3 ovarian it was 20.8%; in the assay with HS 578T breast, 3.15% (active); in the assay on NCI/ADR-RES ovarian, 48.2%.
As for `C[C@H]1[C@H](C)CC[C@]2(CO)CC[C@]3(C)C(=CC[C@@H]4[C@@]5(C)Cc6c([nH]c7ccccc67)C(C)(C)[C@@H]5CC[C@]43C)[C@H]12`, the growth is 75.8% in the assay on SR leukemia; 83.7% with RPMI-8226 leukemia; 77% in the assay with OVCAR-8 ovarian; 116% with OVCAR-5 ovarian; 89.8% in the assay with OVCAR-4 ovarian; 96.9% with SK-OV-3 ovarian. In addition, the growth with IGROV1 ovarian is 88.8%; in the assay with OVCAR-3 ovarian it was 87.4%; in the assay on HS 578T breast, 74.6%; in the assay with NCI/ADR-RES ovarian it was 90.6%.
With `COc1ccc(/C=N/C2=C(C#N)C(c3ccccc3[N+](=O)[O-])c3ccc4ccccc4c3O2)cc1` (stereo not given), the growth in the assay on SR leukemia is 89.4%; in the assay on RPMI-8226 leukemia, 90.3%; with OVCAR-8 ovarian it was 95.1%; in the assay with OVCAR-5 ovarian it was 105%; in the assay with OVCAR-4 ovarian, 91.5%; in the assay with SK-OV-3 ovarian it was 101%. The growth was 54.6% in the assay with IGROV1 ovarian, 77.4% in the assay with OVCAR-3 ovarian, 95.3% in the assay with HS 578T breast and 95.8% with NCI/ADR-RES ovarian.
Consider `CCN(CC)CCCCCCNc1cc(OC)cc2cccnc12`, for which the growth was -51.2% (active) with SR leukemia; -8.8% (active) in the assay with RPMI-8226 leukemia; 20.7% with OVCAR-8 ovarian; 97.7% in the assay on OVCAR-5 ovarian; 44.6% with OVCAR-4 ovarian; 101% with SK-OV-3 ovarian. In addition, the growth is 88.8% with IGROV1 ovarian, -44.2% (active) in the assay with OVCAR-3 ovarian, 92.5% in the assay with HS 578T breast and 82.9% in the assay on NCI/ADR-RES ovarian.
Turning to `Cc1ccc(C2CC(c3cccc(Nc4ccncc4)c3)=NN2c2ccc(Cl)cc2)cc1` (stereo not given), the growth in the assay on SR leukemia is -12.4% (active); in the assay on RPMI-8226 leukemia it was -46% (active); with OVCAR-8 ovarian, -35% (active); in the assay with OVCAR-5 ovarian, -100% (active); in the assay with OVCAR-4 ovarian, -83.2% (active); in the assay on SK-OV-3 ovarian, -92.3% (active). Also, the growth with IGROV1 ovarian was -92.7% (active); in the assay on OVCAR-3 ovarian it was -91.1% (active); with HS 578T breast, -55.9% (active); with NCI/ADR-RES ovarian it was -63% (active).
As to `N/C(=N\N=C\c1cc2ccccc2[nH]1)N/N=C/c1cc2ccccc2[nH]1`, the growth is 6.87% (active) in the assay with SR leukemia; 88.2% in the assay with RPMI-8226 leukemia; 97.4% with OVCAR-8 ovarian; 109% with OVCAR-5 ovarian; 83% in the assay on OVCAR-4 ovarian; 88.6% with SK-OV-3 ovarian. For the same molecule, the growth is 64.4% in the assay with IGROV1 ovarian, 93.9% with OVCAR-3 ovarian, 90.3% in the assay on HS 578T breast and 100% with NCI/ADR-RES ovarian.
Consider `C#Cc1cccc(NC(=O)Nc2cccc(N=C=S)c2)c1`, for which the growth with SR leukemia was 88.9% [8.25 µM]; in the assay with RPMI-8226 leukemia it was 99.3% [8.25 µM]; with OVCAR-8 ovarian it was 98.6% [8.25 µM]; in the assay with OVCAR-5 ovarian, 102% [8.25 µM]; in the assay on OVCAR-4 ovarian, 99.6% [8.25 µM]; in the assay with SK-OV-3 ovarian, 120% [8.25 µM]. Moreover, the growth was 98.4% [8.25 µM] in the assay on IGROV1 ovarian, 115% [8.25 µM] with OVCAR-3 ovarian, 95.6% [8.25 µM] in the assay with HS 578T breast and 106% [8.25 µM] in the assay with NCI/ADR-RES ovarian.
For the molecule `COc1ccc(Nc2nc(N)nc3c2CCc2occc2-3)cc1`, the growth in the assay on SR leukemia is 85.8%; in the assay with RPMI-8226 leukemia it was 101%; with OVCAR-8 ovarian it was 102%; with OVCAR-5 ovarian, 106%; with OVCAR-4 ovarian it was 96.9%; in the assay with SK-OV-3 ovarian it was 97.8%. Besides, the growth with IGROV1 ovarian was 102%; with OVCAR-3 ovarian it was 103%; in the assay with HS 578T breast, 105%; in the assay with NCI/ADR-RES ovarian, 96.2%.
With `CN1CCN(CCCNc2nccc(-c3c(-c4ccc(F)c(O)c4)nc4sccn34)n2)S1(=O)=O`, the growth is 58.1% in the assay on SR leukemia; 87.4% with RPMI-8226 leukemia; 96.1% in the assay with OVCAR-8 ovarian; 131% with OVCAR-5 ovarian; 133% in the assay on OVCAR-4 ovarian; 91.8% in the assay on SK-OV-3 ovarian. In addition, the growth was 98.5% in the assay with IGROV1 ovarian, 116% with OVCAR-3 ovarian, 97.2% in the assay with HS 578T breast and 99.5% in the assay with NCI/ADR-RES ovarian.
In the case of `CCN(CC)S(=O)(=O)c1cccc([N+](=O)[O-])c1`, the growth is 103% with SR leukemia; 93.2% in the assay on RPMI-8226 leukemia; 85.7% in the assay with OVCAR-8 ovarian; 109% in the assay on OVCAR-5 ovarian; 95.4% with OVCAR-4 ovarian; 86.9% in the assay on SK-OV-3 ovarian. For the same molecule, the growth was 107% in the assay on IGROV1 ovarian, 108% in the assay on OVCAR-3 ovarian, 97.9% with HS 578T breast and 103% in the assay on NCI/ADR-RES ovarian.

The values above are taken from PubChem BioAssay (NCI).
